Test results reported in PubChem BioAssay AID588334 (Broad Institute, 2011).
Out of some 300,000 compounds screened, about 2,300 (0.77%) were called active. This is one part of a sample in which actives are shown more often than they occur.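 How the source made its calls: active means mean activation of at least 80% with every replicate also reaching 80%; inconclusive means mean reaches 80% but some replicate falls short; inactive means the rest.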

Assay: activators of MITF-driven TRPM1 promoter reporter, primary screen, cell-based, SK-MEL-5, luciferase, single point (AID 588334);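 further: 0% = neutral control wells and 100% = parthenolide positive control wells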
Settings: SK-MEL-5 TRPM1-promoter luciferase, 24 h; at 12.5 µM; hits give high values; % of positive control, neutral wells = 0

activation, inactive:
CC(=O)OC1CCC2(C)C(=CCC3C4CC(=O)N(O)C(=O)C4(C)CCC32)C1 (configuration not stated) -5.88%
COc1cc(C2CC(=O)Oc3cc(OC)c(OC)c(OC)c32)cc(OC)c1OC (configuration not stated) 1.92%
COc1cc(/C=C/CNC[C@H]2O[C@@H](n3cnc(C(N)=O)n3)[C@H](O)[C@@H]2O)ccc1O -8.98%
CC1CCc2c(sc3nc4n(c(=O)c23)CCS4)C1 (configuration not stated) 73.6%
Cc1ccc(C)c(C(C)NC(=O)C2CCCO2)c1 (configuration not stated) -7.6%
COc1cc(OC)cc(-c2sc3ccc(OC)cc3c2-c2ccc3cc[nH]c3c2)c1 7.42%
O=C(Nc1ccn(CCCNCc2ccc3[nH]ccc3c2)c(=O)n1)OCc1ccccc1 -4.16%
O=[N+]([O-])c1cccc(C2=NCCS2)c1 -11.6%
COc1ccc(-c2nnc(SCc3cccnc3)o2)cc1 72%
CC(C)OC(=O)CN1C(=O)C(=O)c2ccccc21 -5.18%
Cc1occc1C(=O)NNC(=S)NCC(C)C -2.13%
COC(=O)c1cc(NC(=O)C2C3C=CC(C3)C2C(=O)O)cc(C(=O)OC)c1 (configuration not stated) 14.6%
N#CCc1c[nH]c2ccc([N+](=O)[O-])cc12 11.4%
NC(=O)N1CCc2ccccc21 -5.85%
Cc1ccc(C(=O)c2c(NC(=O)c3ccccc3)sc(C)c2C)cc1 24.2%
NC(=O)c1ccc(N2CCCC2)nc1 -7.45%
Cc1c(CCC(=O)O)c(=O)oc2cc(OCc3ccc(Br)cc3)ccc12 -2.55%
CCCCc1ccc(NC(=S)NCCCN2CCOCC2)cc1 13.8%
CC(C)Cc1nnc(N)s1 -14.5%
COc1cc(C(=O)OCc2cc(=O)n3ccsc3n2)ccc1OC(C)C 25%
CC(=O)c1sc(NC(=O)CCCOc2ccccc2C)nc1C -1.04%
Cc1occc1C(=O)Nc1nnc(-c2ccncc2)s1 23%
Cn1c(-c2ccc(F)cc2)cc2onc(-c3ccccc3Cl)c2c1=O 76.3%
CC(C)N(C(=O)[C@H]1C[C@H](CC(=O)NC(C)(C)C)C(=O)N2CCc3c([nH]c4ccc(Cl)cc34)[C@]12C)C(C)C -26.3%
CCCOC(=O)c1[nH]c2c(c1C)C(=O)CC(c1cccs1)C2 (configuration not stated) -44.3%
O=C(CSc1nnc(-c2ccco2)n1CC1CCCO1)c1ccccc1 (configuration not stated) 5.67%
COc1ccc2c(c1)C(=O)CC(c1ccccc1)O2 (configuration not stated) 54.8%
COc1ccc(N=Nc2ccc(O)c(P(=O)(c3ccccc3)c3ccccc3)c2)cc1 5.85%
Cc1cccc(C)c1NC(=S)N1CCCCCC1 -1.99%
COCCCNC(=S)NC(=O)c1ccccc1 17.9%
CCOc1cccc(C(=O)Nc2nnc(-c3cccs3)s2)c1 25.8%
COc1ccc(C(=O)Nc2cc(S(=O)(=O)N3CCCC3)ccc2Cl)cc1 5.82%
CCN(CC(=O)Nc1c(F)cccc1F)C(=O)Cc1cccs1 11.6%
COc1ccc2[nH]c3c(c2c1)CCN1C(=O)C(CC(=O)NCc2cccc(C(F)(F)F)c2)C[C@H](C(=O)N2CCOCC2)[C@@]31C (some centres not stated) 2.71%
Cc1ccc(NC(=S)NCc2ccccc2Cl)c(C)c1 -11.2%
O=C(CC1SCCNC1=O)Nc1ccc(Cl)cc1 (configuration not stated) 26.1%
CS(=O)(=O)N1CCc2cc(C(=O)Nc3ccccc3)ccc21 49.3%
N#CC(Cc1cc2ccccc2n1S(=O)(=O)c1ccccc1)OCc1ccccc1 (configuration not stated) -2.16%
COc1cccc(NC(=O)c2ccccc2SC)c1 6.57%
C/C(=N\Nc1ccccc1)c1cccs1 -5.68%
CCN(CC)C(=O)[C@H]1C[C@H](CC(=O)NCC23CC4CC(CC(C4)C2)C3)C(=O)N2CCc3c([nH]c4cc(CCC(=O)N(C)C)ccc34)[C@]12C -10.9%
O=C(NCCC(=O)N1O[C@@H]2C=C[C@H]1C2)OCC1c2ccccc2-c2ccccc21 12.3%
Cc1ccc(S(=O)(=O)N2CCN(C(=O)c3cc(S(=O)(=O)N4CCOCC4)ccc3F)CC2)cc1 -4.55%
O=C(COC(=O)c1ccccc1)c1ccc2c(c1)OCCO2 17.6%
Cc1ccc(C(=O)Oc2coc(CSc3nnc(NC(=O)c4cccs4)s3)cc2=O)cc1C 0.796%
Cc1ccc(CSc2nnc(-c3cnccn3)n2C)cc1 12.1%
Cc1ccc(-c2cc(C(=O)N3CCc4ccccc4C3)no2)cc1 -5%

activation, active:
c1ccc(CSc2nnc(-c3ccco3)n2Cc2ccccc2)cc1 94.3%
N#CC(=C1CCCC1)c1nc(-c2ccc(Cl)cc2)cs1 91.3%
COC(=O)CCC(=O)N1CCCC(CO)(Cc2ccccc2)C1 (configuration not stated) 94.6%
C=CCNC(=O)/C=C/c1ccc(C(C)C)cc1 89.4%
C=CCNc1cnn(-c2ccc(C)cc2)c(=O)c1Cl 108%
COc1ccc(NC(=S)N2N=CCC2c2ccccc2)cc1 (configuration not stated) 90.9%
CC(C)(C)c1ccc(/C=C/C(=O)Nc2ncccn2)cc1 118%
c1csc(-c2nc(-c3ccncc3)no2)c1 113%
CC(=O)c1sc(N/N=C/c2ccc(C(C)C)cc2)nc1C 94.8%
O=C(c1cnn2ccccc12)N1CCc2ccccc21 91.5%
